# From PubChem BioAssay
# Activity calls are given as the source filed them. Unless noted, no rule for the calls is given here.
# How the values were obtained:
# [1] = compounds binding Alexa647 anti-His antibody – biochemical, small-molecule microarray, 635 nm fluorescence, artefact control for SMM control protein annotation, primary screen (AID 1128); conditions: higher = more signal;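 also: score merges feature fluorescence with signal-to-noise for each printed compound spot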
# [2] = system: Human papillomavirus type 1a E7 protein (residues 1-88); experiment: HPV1a E7 small-molecule binders, primary screen, biochemical, small-molecule microarray, residues 1-88, 635 nm (AID 1129); conditions: small-molecule microarray binding, fluorescence 635 nm; higher = more signal
# [3] = target: Focal adhesion kinase 1 (Homo sapiens) (UniProt Q05397); experiment: PTK2 protein binding on printed compound slides – biochemical, small-molecule microarray, 635/667 nm fluorescence, BSA, DTT, primary screen (AID 1130); conditions: 635 nm fluorescence, higher = more signal;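 also: composite of spot emission at 667 nm and signal to noise over triplicate slides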
# [4] = system: Fibrinogen (Alexa647-labelled); experiment: Alexa647-fibrinogen binding to printed small molecules – biochemical, small-molecule microarray, 635/667 nm fluorescence, artefact control for SMM control-protein annotation, profiling panel (AID 1131); conditions: fibrinogen-A647 binding fluorescence, higher = more signal;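 also: z-score merges 667 nm fluorescence with per-spot signal-to-noise over triplicate slides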
# [5] = target: Follistatin (Homo sapiens) (UniProt P19883); experiment: FST protein binding to printed compounds – biochemical, small-molecule microarray, 635/667 nm fluorescence, primary screen (AID 1132); conditions: 635 nm fluorescence, higher = more signal
# [6] = target: Fibroblast growth factor 2 (Homo sapiens) (UniProt P09038); experiment: basic fibroblast growth factor binding to printed compounds – biochemical, small-molecule microarray, 635/667 nm fluorescence, primary screen (AID 1133); conditions: FGF2, fluorescence 635/667, higher = more signal
# [7] = JC-1 mitochondrial potential readout, lung cancer cells – cell-based, A549, JC-1 fluorescence, basal, 24 h, 100 nL, profiling panel (AID 1138); conditions: higher = more signal;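 also: A549 lung adenocarcinoma cells under basal conditions with no added stimulus; test concentration not given here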
# Lefty1 = Lefty1 protein binding to printed compounds – biochemical, small-molecule microarray, 635/667 nm fluorescence, primary screen (AID 1139); conditions: fluorescence 635/667, higher = more signal
# [8] = system: wheat germ agglutinin (Triticum aestivum), Alexa647-labelled; experiment: Alexa647-WGA lectin binding to printed small molecules – biochemical, small-molecule microarray, 635/667 nm fluorescence, artefact control for SMM control-protein annotation, profiling panel (AID 1140); conditions: WGA-A647 binding, 635 nm fluorescence, higher = more signal;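 also: score merges 667 nm feature emission with signal to noise over triplicate slides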
# [9] = target: Luciferin 4-monooxygenase (Photinus pyralis) (UniProt P08659); experiment: inhibition of purified Photinus pyralis luciferase – biochemical, luminescence, purified enzyme, 2006 set, primary screen (AID 1141); conditions: purified firefly luciferase, SteadyGlo luminescence, 30 min; higher = more signal, called active from +8 up or from −8 down;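 also: cell-free assay with purified firefly luciferase at 100 ng per well in PBS; test concentration not given here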
# [10] = system: Wnt5a (protein binding on small-molecule microarray); experiment: small molecules binding Wnt5a protein – biophysical, small-molecule microarray, 635/667 nm fluorescence, primary screen (AID 1142); conditions: 635 nm fluorescence, higher = more signal;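 also: fluorescence read at 667 nm with signal to noise per printed feature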
# [11] = ATP-based viability of Huh7 replicon cells – cell-based, CellTiter-Glo luminescence, basal, 48 h, cytotoxicity control for HCV replication inhibitor project, primary screen (AID 1143); conditions: higher = more signal, called active from +8 up or from −8 down;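 also: Huh7 hepatoma cells carrying a hepatitis C replication reporter with no stimulus; test concentration not given here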
# [12] = Pseudomonas biofilm growth suppression – PAO1 strain, BacTiter-Glo luminescence, LB-PBS, primary screen (AID 1144); conditions: P. aeruginosa PAO1 biofilm, 12 h, higher = more signal
# [13] = basal CRE-LacZ reporter activity in PC12 – cell-based, unstimulated, primary screen (AID 1145); conditions: no forskolin, luminescence, 4.5 h, higher = more signal, called active from +8 up or from −8 down
# [14] = forskolin-driven CRE-LacZ activity in PC12 – cell-based, CRE-LacZ reporter, forskolin-stimulated, primary screen (AID 1146); conditions: luminescence, 4.5 h, higher = more signal, called active from +8 up or from −8 down;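 also: PC12 cells with 6xCRE LacZ reporter stimulated by forskolin 10 µM; beta-galactosidase reporter signal reflecting CREB driven transcription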
# [15] = target: Streptavidin (Streptomyces avidinii) (UniProt P22629); experiment: compounds binding control protein streptavidin – biophysical, small-molecule microarray, 635/667 nm fluorescence, artefact control for SMM compound annotation, primary screen (AID 1147); conditions: higher = more signal;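 also: signal reflects streptavidin binding to arrayed compounds as a control protein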
# [16] = probe aInhba binding on compound microarray – biochemical, small-molecule microarray, 635/667 nm fluorescence, primary screen (AID 1148); conditions: higher = more signal;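 also: score merges 667nm spot fluorescence with signal-to-noise for antibody binding to printed compounds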
# Torsin-1A (Homo sapiens) [17] = target: Torsin-1A (Homo sapiens) (UniProt O14656); experiment: TOR1A wild-type binding on microarray – cell lysate, small-molecule microarray, lysate, 635/667 nm, primary screen (AID 1149); conditions: COS7 hTOR1A-WT lysate, 635 nm fluorescence, higher = more signal
# Torsin-1A (Homo sapiens) [18] = target: Torsin-1A (Homo sapiens) (UniProt O14656); experiment: torsin A mutant lysate binding on microarrays – cell lysate, small-molecule microarray, COS7 lysate, 635/667 nm fluorescence, primary screen (AID 1150); conditions: COS7 hTOR1A mutant lysate, 635 nm fluorescence, higher = more signal;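 also: score pools 667 nm emission and signal to noise measuring lysate protein binding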
# [19] = system: Sonic hedgehog protein (Shh); experiment: Sonic hedgehog microarray binding compounds – biochemical, small-molecule microarray, 635/667 nm fluorescence, primary screen (AID 1151); conditions: 635 nm fluorescence, higher = more signal;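 also: Shh protein binding to compounds spotted on small-molecule microarray slides; score combines spot fluorescence intensity with signal-to-noise across triplicate slides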
# Chain of Fibroblast growth factor 2 (Homo sapiens) (P09038 whole entry, looked up): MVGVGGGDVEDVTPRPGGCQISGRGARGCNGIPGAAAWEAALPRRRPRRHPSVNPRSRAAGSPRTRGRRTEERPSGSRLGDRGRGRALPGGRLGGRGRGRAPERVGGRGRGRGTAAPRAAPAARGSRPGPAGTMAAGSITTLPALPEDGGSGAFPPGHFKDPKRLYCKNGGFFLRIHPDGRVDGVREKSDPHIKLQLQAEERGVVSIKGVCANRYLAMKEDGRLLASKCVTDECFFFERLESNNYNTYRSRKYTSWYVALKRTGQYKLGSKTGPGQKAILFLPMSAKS
# Chain of Streptavidin (Streptomyces avidinii) (P22629 whole entry, looked up): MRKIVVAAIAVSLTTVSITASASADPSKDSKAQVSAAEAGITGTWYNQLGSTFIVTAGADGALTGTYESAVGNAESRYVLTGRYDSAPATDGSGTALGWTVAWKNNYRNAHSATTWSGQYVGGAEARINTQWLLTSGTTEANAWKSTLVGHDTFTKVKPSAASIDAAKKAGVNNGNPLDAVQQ
# Chain of Torsin-1A (Homo sapiens) (O14656 whole entry, looked up): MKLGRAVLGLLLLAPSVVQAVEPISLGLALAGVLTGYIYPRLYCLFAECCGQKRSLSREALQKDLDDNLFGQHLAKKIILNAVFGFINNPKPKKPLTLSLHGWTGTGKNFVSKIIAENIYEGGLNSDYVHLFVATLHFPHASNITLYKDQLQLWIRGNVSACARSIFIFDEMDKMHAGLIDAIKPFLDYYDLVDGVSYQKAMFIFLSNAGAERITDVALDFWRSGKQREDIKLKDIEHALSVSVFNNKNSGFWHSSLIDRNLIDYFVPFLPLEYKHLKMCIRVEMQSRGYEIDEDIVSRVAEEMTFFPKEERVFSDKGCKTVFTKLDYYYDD
# Chain of Luciferin 4-monooxygenase (Photinus pyralis) (P08659 whole entry, looked up): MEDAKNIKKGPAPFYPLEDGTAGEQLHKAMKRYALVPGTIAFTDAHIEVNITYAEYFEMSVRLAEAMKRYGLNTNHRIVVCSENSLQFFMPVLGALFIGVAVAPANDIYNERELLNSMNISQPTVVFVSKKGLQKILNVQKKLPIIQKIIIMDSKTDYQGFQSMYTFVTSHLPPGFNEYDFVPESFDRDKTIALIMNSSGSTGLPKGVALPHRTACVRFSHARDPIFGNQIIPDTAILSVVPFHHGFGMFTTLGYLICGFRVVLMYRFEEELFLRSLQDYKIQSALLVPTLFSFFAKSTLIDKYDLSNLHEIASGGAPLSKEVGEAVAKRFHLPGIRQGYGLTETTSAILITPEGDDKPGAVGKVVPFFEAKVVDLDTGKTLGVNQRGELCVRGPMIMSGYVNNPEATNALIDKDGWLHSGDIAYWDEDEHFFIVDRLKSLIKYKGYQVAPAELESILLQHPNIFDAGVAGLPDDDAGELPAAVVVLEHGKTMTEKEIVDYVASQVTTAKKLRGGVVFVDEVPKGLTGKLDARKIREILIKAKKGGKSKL
# Chain of Follistatin (Homo sapiens) (P19883 whole entry, looked up): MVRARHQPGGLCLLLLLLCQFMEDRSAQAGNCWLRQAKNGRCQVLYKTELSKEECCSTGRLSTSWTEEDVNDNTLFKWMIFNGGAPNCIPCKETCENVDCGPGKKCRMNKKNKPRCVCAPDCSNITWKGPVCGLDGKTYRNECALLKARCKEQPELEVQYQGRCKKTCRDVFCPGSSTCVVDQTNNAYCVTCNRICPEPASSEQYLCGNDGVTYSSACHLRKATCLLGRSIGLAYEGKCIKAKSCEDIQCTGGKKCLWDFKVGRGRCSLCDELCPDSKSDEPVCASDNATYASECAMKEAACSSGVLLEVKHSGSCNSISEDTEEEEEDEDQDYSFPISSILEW
# Chain of Focal adhesion kinase 1 (Homo sapiens) (Q05397 whole entry, looked up): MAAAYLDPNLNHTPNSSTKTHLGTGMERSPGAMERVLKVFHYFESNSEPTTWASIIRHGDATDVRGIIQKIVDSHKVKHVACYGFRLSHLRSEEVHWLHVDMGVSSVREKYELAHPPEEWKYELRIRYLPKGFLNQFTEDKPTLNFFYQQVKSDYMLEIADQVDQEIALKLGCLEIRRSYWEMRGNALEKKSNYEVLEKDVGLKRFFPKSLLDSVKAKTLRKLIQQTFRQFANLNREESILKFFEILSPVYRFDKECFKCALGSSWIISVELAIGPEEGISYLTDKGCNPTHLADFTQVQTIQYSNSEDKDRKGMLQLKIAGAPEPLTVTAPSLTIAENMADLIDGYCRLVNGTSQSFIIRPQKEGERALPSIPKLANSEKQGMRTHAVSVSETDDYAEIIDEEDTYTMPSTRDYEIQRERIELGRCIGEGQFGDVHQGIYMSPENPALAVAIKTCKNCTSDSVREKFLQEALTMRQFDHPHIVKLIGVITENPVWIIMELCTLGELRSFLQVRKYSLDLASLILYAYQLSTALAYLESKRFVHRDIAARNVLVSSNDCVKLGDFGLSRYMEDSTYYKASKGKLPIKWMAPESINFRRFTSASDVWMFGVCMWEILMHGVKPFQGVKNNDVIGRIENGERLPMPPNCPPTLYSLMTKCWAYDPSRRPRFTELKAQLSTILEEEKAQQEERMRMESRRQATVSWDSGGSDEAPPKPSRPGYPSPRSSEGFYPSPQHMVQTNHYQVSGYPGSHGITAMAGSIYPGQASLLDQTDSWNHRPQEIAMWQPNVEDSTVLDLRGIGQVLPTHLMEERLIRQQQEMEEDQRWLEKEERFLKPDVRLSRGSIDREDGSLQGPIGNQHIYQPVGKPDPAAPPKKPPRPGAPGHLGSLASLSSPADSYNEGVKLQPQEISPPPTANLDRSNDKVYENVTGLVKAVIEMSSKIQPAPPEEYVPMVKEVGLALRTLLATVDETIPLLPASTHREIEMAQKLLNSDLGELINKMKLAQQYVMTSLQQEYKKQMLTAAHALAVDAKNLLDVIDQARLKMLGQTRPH
Structure (SMILES),composite z-score [1],composite z-score [2],composite z-score [3],composite z-score [4],composite z-score [5],composite z-score [6],z-score [7],composite z-score (Lefty1),composite z-score [8],z-score [9],composite z-score [10],z-score [11],z-score [12],z-score [13],z-score [14],composite z-score [15],composite z-score [16],composite z-score (Torsin-1A (Homo sapiens) [17]),composite z-score (Torsin-1A (Homo sapiens) [18]),composite z-score [19]
COC(=O)CC=C[C@@H](C)[C@@H](C=NO[C@@H](C)c1cc(-c2c(C)cc(C)cc2C)no1)OC,0.525,-1.06,-0.688,-1.47,-0.732,-1.35,-0.542,-1.43,-1.03,0.973 (inactive),-0.828,-2.12 (inactive),-0.726 (inactive),2.71 (inactive),-0.254 (inactive),-0.432,-0.249,-2.2,-2.18,-1.46
C=CCOC(=O)[C@H]1[C@@H]2C(=O)O[C@@H](c3ccccc3)[C@@H](c3ccccc3)N2[C@@H](c2ccc(OCCOC(=O)[C@H]3C[C@H]4C(=O)N5CCC[C@H]5C(=O)N4[C@H]3c3cccc(OCCO)c3)cc2)[C@]12C(=O)Nc1ccc(I)cc12,3.59,1.25,-0.259,0.97,1.46,1.68,0.445,1.37,1.5,0.108 (inactive),1.83,0.156 (inactive),-0.315 (inactive),-0.134 (inactive),0.437 (inactive),2.76,1.17,1.95,2.23,2.08
CC1CC/C=C\[C@H]2OC34C=CCN(Cn5nnc6ccccc65)C(=O)[C@H]3N(CCO)C(=O)[C@@H]4C2C(=O)O1 (stereo not given in full),0.885,1.16,1.42,-1.14,-0.312,-1.35,-0.547,-0.428,1.24,-1.98 (inactive),-0.335,-2.74 (inactive),-2.49 (inactive),-1.44 (inactive),-1.01 (inactive),-0.923,-0.0719,2.73,2.11,-0.0981
O=C1C[C@@H](O)[C@@H](O)[C@@H]2[C@@H]3C(=O)N(Cc4ccc5c(c4)OCO5)C(=O)[C@@H]3CC[C@@H]12,-0.0619,0.459,0.0309,0.197,0.499,0.507,0.481,0.549,-0.107,-0.786 (inactive),0.0765,0.136 (inactive),0.00816 (inactive),-0.116 (inactive),0.0785 (inactive),-0.282,-0.149,0.622,0.407,0.698
CCOC(=O)[C@H](CC(C)C)NC(=O)CCC1CC(OC(=O)NCCc2ccc(F)cc2)CC2(CCCC(COC(=O)NCc3ccccc3)O2)O1 (stereo not given in full),0.49,1.17,0.212,0.538,0.693,0.936,-0.692,1.04,0.422,0.629 (inactive),0.371,-4.31 (inactive),-0.568 (inactive),0.199 (inactive),0.659 (inactive),0.255,-0.226,1.47,0.154,1.86
COC(=O)CC=C[C@@H](C)[C@@H](C=NO[C@H](C)c1cn([C@@H]2COC[C@H]2O)nn1)OC,1.19,0.695,-0.0208,-0.0974,0.341,0.796,0.014,0.645,-0.116,-0.287 (inactive),0.0282,0.324 (inactive),-1.66 (inactive),0.518 (inactive),-0.0094 (inactive),0.521,-0.159,0.73,0.863,0.76
CC(C)CN1CCc2nc(-c3ccccc3)c3c(c2CC1)CO[C@@H](C)C3,0.21,0.103,0.101,0.418,0.587,0.478,0.186,0.435,0.22,-0.227 (inactive),0.134,-0.388 (inactive),-0.705 (inactive),0.738 (inactive),-1.26 (inactive),-0.2,0.255,0.531,0.954,1.53
CCN1C(=O)[C@H]2[C@H]3[C@H](O)[C@H](O)CC(=NOCC=C(C)CCC=C(C)C)[C@H]3CC[C@H]2C1=O,0.918,1.1,0.123,0.0065,1.26,1.51,-0.298,1.58,-0.207,-0.279 (inactive),0.249,-0.327 (inactive),-0.805 (inactive),-0.0223 (inactive),-0.323 (inactive),-0.298,-0.0471,0.896,0.43,1.77
COCCCNC(=O)[C@@]1(Sc2ccc(C)cc2)CC(=O)N(Cc2ccccc2)[C@@H]1c1ccc(CO)cc1I,0.101,0.264,-0.303,-0.154,-0.191,-0.376,1.63,-1.13,-0.308,-0.848 (inactive),0.129,-1.25 (inactive),0.501 (inactive),-0.232 (inactive),1.48 (inactive),-0.684,0.106,0.234,0.0773,-0.772
CC(C)(C)N1CC=CC23O[C@@H]4C=CCCOC(=O)C4[C@H]2C(=O)N(CCCCCO)[C@@H]3C1=O (stereo not given in full),0.373,0.233,-0.441,-1.67,-0.435,-0.51,0.678,0.887,0.671,-0.789 (inactive),0.37,-0.128 (inactive),-0.174 (inactive),0.333 (inactive),-0.329 (inactive),-0.102,0.214,1.11,0.879,0.992
